PubChem BioAssay AID1347075 (National Center for Advancing Translational Sciences (NCATS), 2019)
Screen size: about 400,000 compounds; about 5,500 (1.4%) were called active. About 9% were inconclusive and are not listed. Calls come from the whole dose curve; as a rule, active = well fitted cell-killing curve with a large enough effect; inconclusive = small, poorly fitted or top-dose-only effect, or effect the other way; inactive = flat fitted curve, though single readings scatter. The sample as a whole holds a higher share of actives than the screen did.

Experiment: qHTS assay for MDR1-selective chemotherapeutics: Primary screen using the parental adenocarcinoma cell KB-3-1; note: nearly all actives have a fitted effect of over 60% in size
Conditions: KB-3-1 viability, CellTiter-Glo ATP luminescence, 72 h; series mostly up to 46.1 µM; activity change, negative = cytotoxic: at the top concentration
Method in brief: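 Using CellTiter-Glo luminescence, growth of non-resistant KB-3-1 adenocarcinoma cells is assessed 72 h after pin-tool compound addition at 37 °C. Normalized responses across the concentration series yield fitted curves.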
% is set by controls: 0 for no effect and ±100 for the full control effect; potency is the fitted concentration of half-maximal effect.

Row | Structure (SMILES) | activity change, negative = cytotoxic | Potency
1 | COc1ccc(CNc2nc(-c3ccc(Cl)cc3)cc(C(F)(F)F)n2)cc1 | 2.34% (inactive) | –
2 | Cc1[nH]c2ccccc2c1C(=O)C(=O)N(C)c1ccccc1 | 0% (inactive) | –
3 | Cc1ccc(-c2nnc3ccc(SCC(N)=O)nn23)cc1 | -10.6% (inactive) | –
4 | Cc1cccc(C)c1NC(=O)CCS(=O)(=O)c1cccc2nsnc12 | 19.3% (inactive) | –
5 | Cc1ccc(C(=O)N/C(=C/c2ccc(-c3cccc([N+](=O)[O-])c3)o2)C(=O)NCCCN(C)C)cc1 | 23% (inactive) | –
6 | CN(C)CCCn1c(N)c(C#N)c2nc(C#N)c(C#N)nc21 | – | 23.1 µM (active)
7 | COc1cc(C(=O)NCC(c2ccc(Cl)cc2)N2CCOCC2)cc(OC)c1OC (centres undefined) | 8.9% (inactive) | –
8 | Cc1ccc(C)c(S(=O)(=O)c2nnn3c2nc(N2CCOCC2)c2sccc23)c1 | -0.269% (inactive) | –
9 | Cc1oc2ccc(O)c(CN3CCCCC3)c2c1C(=O)Nc1cccc(C(F)(F)F)c1 | -4.63% (inactive) | –
10 | CCn1c2c(c(=O)n3ncc(C(=O)N4CCN(c5ccccc5)CC4)c13)CN(Cc1ccc(OC)cc1)CC2 | -2.44% (inactive) | –
11 | NS(=O)(=O)c1ccc2nc(NC(=O)COc3ccccc3)sc2c1 | 2.49% (inactive) | –
12 | COc1ccc(Cl)cc1NC(=O)C1CC(=O)N(c2ccc(F)cc2)C1 (centres undefined) | 0.372% (inactive) | –
13 | COc1cccc(-c2cc3nc(NCCOc4ccccc4Cl)n(C)c(=O)c3s2)c1 | 0% (inactive) | –
14 | N#CC1=C(SCc2ccccc2)NC(=O)C(C#N)C12CCCC2 (centres undefined) | – | 11.6 µM (active)
15 | Cc1c(Cl)cccc1-c1ccc(CNCCCSc2nnnn2C)o1 | -9.56% (inactive) | –
16 | Cc1ccc(-n2c(SCC(=O)Nc3cccc(F)c3)nc3c(oc4ccccc43)c2=O)cc1C | -1.05% (inactive) | –
17 | CC(C)c1ccc2oc(-c3cc(NC(=O)c4cccs4)ccc3Cl)nc2c1 | 3.62% (inactive) | –
18 | CCc1ccc2oc(-c3ccc(C)c(NC(=O)/C=C/c4ccco4)c3)nc2c1 | 4.52% (inactive) | –
19 | ClC/C=C/C[n+]1ccccc1Cl | 0% (inactive) | –
20 | Cc1ccc(Oc2c(C(F)(F)F)oc3c(CN4CCCCC4)c(O)ccc3c2=O)cc1 | 5% (inactive) | –
21 | Cn1cc([N+](=O)[O-])c(C(=O)Nc2ccc3c(c2)OCCO3)n1 | -20.5% (inactive) | –
22 | COc1ccccc1CNC(=O)CCn1c(=O)c2ccccc2n(CC(=O)Nc2ccc(Br)cc2F)c1=O | -26.4% (inactive) | –
23 | Cc1ccc(C2CCN(C(=S)Nc3cccc(Cl)c3)C2)cc1 (centres undefined) | 3.93% (inactive) | –
24 | COc1cc2nc(C#Cc3nc4cc(OC)c(OC)cc4[nH]3)[nH]c2cc1OC | 22.1% (inactive) | –
25 | CC(=O)c1cccc(-c2cnc3c(NC=O)cc(-c4ccccc4Oc4ccccc4)cn23)c1 | -2.94% (inactive) | –

Row | Structure (SMILES) | activity change, negative = cytotoxic | Potency
26 | COC(=O)c1cc(OCC(=O)NC2CCCc3ccccc32)cc(C(=O)OC)c1 (centres undefined) | 5.25% (inactive) | –
27 | CCNC(=S)Nc1ccc2c(c1)c(=O)n(C)n2Cc1ccc(Cl)cc1 | -0.0168% (inactive) | –
28 | COc1cc2nc(SCc3ccc(F)cc3)n3nc(CCn4c(C)nc5ccccc54)nc3c2cc1OC | 13.2% (inactive) | –
29 | COc1ccccc1NC(=O)c1sc2nc(C)c(C(=O)Nc3ccc(Cl)cc3)c(-c3ccc(Br)cc3)c2c1N | 9.2% (inactive) | –
30 | Cc1cc(O)c(C(c2ccccc2)N2CCN(c3ccccc3F)CC2)c(=O)n1Cc1ccco1 (centres undefined) | 10.2% (inactive) | –
31 | CCOc1ccccc1NC(=O)Cn1nnc(C(=O)Nc2ccc(C)c(C)c2)c1N | 0.046% (inactive) | –
32 | OC(Cc1ccc2ccccc2n1)c1ccc(Cl)c(Cl)c1 (centres undefined) | 0% (inactive) | –
33 | CN(C)Cc1cn(-c2ccccc2)nc1-c1ccccc1 | 13.6% (inactive) | –
34 | CCCSc1nc2sc3c(c2c(=O)n1-c1cccc(Br)c1)CC(C)(C)OC3 | -5.87% (inactive) | –
35 | Fc1ccc2[nH]c3c(N4CCSCC4)ncnc3c2c1 | – | 5.17 µM (active)
36 | Cc1nc2ccccc2c(=O)n1-c1ccc(NS(=O)(=O)c2ccc(F)cc2F)cc1 | -2.73% (inactive) | –
37 | Cc1cc(C)cc(-n2ccnc2SCC(=O)Nc2nc3ccccc3s2)c1 | 3.34% (inactive) | –
38 | NS(=O)(=O)c1ccc(NC(=O)C(=O)Nc2ccc3nc4n(c(=O)c3c2)CCCCC4)cc1 | 0.279% (inactive) | –
39 | CCOC(=O)c1cc2c(=O)n3ccccc3nc2n(CC2CCCO2)c1=NC(=O)c1ccccc1Br (centres undefined) | 8.06% (inactive) | –
40 | CNC(=O)C(NC(=O)c1ccccc1)=C(C)C | -13% (inactive) | –
41 | COc1ccccc1NC(=O)c1cc(S(=O)(=O)NCCc2ccccc2)ccc1F | 1.79% (inactive) | –
42 | O=C(Nc1ccc(OC(F)(F)F)cc1)c1cc2c(=O)n3ccccc3nc2s1 | 7% (inactive) | –
43 | COc1cccc(OC)c1C(=O)N1CCN(Cc2ccccc2F)CC1 | -19.9% (inactive) | –
44 | Cc1cc2c(cc3c(SCc4cccc(Cl)c4)nnc(C)n32)o1 | 3.88% (inactive) | –
45 | Nc1c(C(=O)NCc2ccccc2)nnn1Cc1cccc(Cl)c1 | – | 20.6 µM (active)
46 | CCN(CC)S(=O)(=O)c1ccc(NC(=O)c2cnc(C)cn2)cc1 | 17.5% (inactive) | –
47 | COc1ccc(CNC(=O)CSCc2nc(-c3ccccc3F)oc2C)cc1 | -11.1% (inactive) | –
48 | COC(=O)C1C(=O)NCC1c1ccc(C)cc1 (centres undefined) | 16.2% (inactive) | –
49 | COc1ccc(-c2cc(NC=O)c3ncc(-c4cc(OC)c(OC)c(OC)c4)n3c2)c(OC)c1 | – | 1.3 µM (active)
50 | COc1cc(C(=O)Nc2ccc(OCc3cc(=O)n4ccc(C)cc4n3)cc2)cc(OC)c1OC | 0.04% (inactive) | –

Row | Structure (SMILES) | activity change, negative = cytotoxic | Potency
51 | CCOc1ccccc1NC(=O)c1ccc2c(c1)CCN2S(=O)(=O)c1ccc(C)cc1 | – | inactive
52 | CC(=O)Nc1ccc(N2CCOCC2)c(C(=O)Nc2cccc(C)c2)c1 | 0.437% (inactive) | –
53 | Cc1ccc(CNC(=O)COc2ccc3c(c2)CCC3)cc1 | 22.2% (inactive) | –
54 | Cc1cc(C)n2ncc(C(=O)Nc3cccc(C#N)c3)c2n1 | 0% [at 9.22 µM] (inactive) | –
55 | CC(C)Cn1c(=O)c2ccccc2n2c(-c3cccc(Cl)c3)nnc12 | 2.56% (inactive) | –
56 | CC1CCN(c2nc3ccc(C(=O)N4CCN(c5ccccc5)CC4)cc3s2)CC1 | 0% (inactive) | –
57 | CCCCc1c(-c2ccc(Br)cc2)ncn1CCc1ccccc1OC | – | 16.4 µM (active)
58 | CCOc1ccc(NC(=O)Cn2cc(C(=O)c3ccc(C)cc3)c(=O)c3cc4c(cc32)OCCO4)cc1 | -2.29% (inactive) | –
59 | CCOC(=O)c1cccc(NC(=O)CCOc2ccccc2)c1 | -5.85% (inactive) | –
60 | Cc1[nH]c2ccc(C(=O)N3CCN(C)CC3)cc2c1C | 2.76% (inactive) | –
61 | O=S(=O)(NCC(c1ccco1)N1CCOCC1)c1cc(F)ccc1F (centres undefined) | 1.35% (inactive) | –
62 | CCOC(=O)c1c(C)[nH]c(C)c1S(=O)(=O)N1CCCC(C(=O)NCc2ccccc2Cl)C1 (centres undefined) | 2.01% (inactive) | –
63 | CCOC(=O)c1cccc(NC(=O)Cn2cnc3nc4c(cc3c2=O)CCCC4)c1 | 8.88% (inactive) | –
64 | Cc1ccc(-c2ccc(CN3C(C)C(=O)N(Cc4cn(CCC5OCCCO5)nn4)CCS3(=O)=O)cc2)cc1 (centres undefined) | -18.8% (inactive) | –
65 | Cc1ccc(C)c(NC(=O)CSC2=Nc3ccccc3N=C(c3ccc(F)cc3)C2)c1 | -1.82% (inactive) | –
66 | Cc1c2cnn(CC(=O)NCc3ccccn3)c(=O)c2c(C)n1Cc1ccc(Cl)cc1 | 9.63% (inactive) | –
67 | O=C(NCc1ccc(F)cc1)c1ccc2nc(N3CCCCC3)sc2c1 | 16.9% (inactive) | –
68 | COc1ccccc1CNC(=O)CCn1c(=O)c2ccccc2n(CC(=O)Nc2cccc(Cl)c2)c1=O | 1.39% (inactive) | –
69 | CC1(C(=O)NS(=O)(=O)c2ccccc2)CCN1C(=O)C/C=C/c1ccccc1 (centres undefined) | 0% (inactive) | –
70 | COC(=O)COc1cccc2c(=O)n(CC(=O)NCc3ccccc3)ccc12 | – | 6.51 µM (active)
71 | Cc1cc(NC(=O)CSc2nc3c(cc2C#N)CCCCC3)no1 | – | 5.8 µM (active)
72 | CCc1ccccc1OCC(=O)Nc1ccc(C)c(S(=O)(=O)N2CCCCCC2)c1 | – | 18.4 µM (active)
73 | CCN1/C(=C/c2ccc3ccc(C)cc3[n+]2CC)Sc2ccccc21 | – | 2.59 µM (active)
74 | CCC(C)[C@H]1COCCS(=O)(=O)N1Cc1ccc(C)cc1 (some centres undefined) | 15.7% (inactive) | –
75 | Cc1ccc(OCCSc2nc(-c3cccs3)nc3cc(=O)[nH]n23)cc1Cl | -7.11% (inactive) | –

Row | Structure (SMILES) | activity change, negative = cytotoxic | Potency
76 | CCC(=O)N1CCc2cc(S(=O)(=O)NC(Cc3ccccc3)C(=O)NCc3ccccc3)ccc21 (centres undefined) | 3.83% (inactive) | –
77 | Nc1cc(N2CCCCCC2)c2nonc2c1[N+](=O)[O-] | – | 11.6 µM (active)
78 | CC1=CC(C)(C)NC(=S)N1NC(=O)c1ccccc1Cl | 5.1% (inactive) | –
79 | Cn1c(-c2ccco2)nc2cc3ccccc3cc21 | – | 18.4 µM (active)
80 | COc1ccc(N(CC(=O)Nc2cc(OC)ccc2OC)S(=O)(=O)c2c(C)noc2C)cc1 | – | 18.4 µM (active)
81 | Cc1ccc(S(=O)(=O)c2nc(-c3cccs3)oc2N2CCCCC2)cc1 | 2.36% (inactive) | –
82 | CCCCCn1c(=O)[nH]c2cc(C(=O)Nc3ccc(F)cc3)ccc2c1=O | -2.16% (inactive) | –
83 | CCc1nn(CC(=O)N2CCN(c3ccc(Cl)cc3)CC2)c(=O)c2cc3occc3n12 | -3.22% (inactive) | –
84 | CC(C)(C)OC(=O)NCCCCCNC(=O)c1nc[nH]c1C(=O)NCc1ccccc1 | 0.352% (inactive) | –
85 | Cn1c(=O)c2c(nc(NCCc3ccccc3)n2Cc2ccccc2Br)n(C)c1=O | -14.2% (inactive) | –
86 | CN(C)C(=S)N=c1ssc(=S)n1Cc1ccco1 | – | 4.11 µM (active)
87 | CCOc1ccccc1N(C)C(=O)c1cc2c(s1)-c1ccccc1OC2 | 3.52% (inactive) | –
88 | Cc1ccc(OCC(=O)Nc2ccc(Cl)c(-c3nc4ccccc4[nH]3)c2)cc1C | 0.112% (inactive) | –
89 | Cc1cc(C)nc(NS(=O)(=O)c2ccc(NC(=O)c3cc(=O)c4ccc(C)c(C)c4o3)cc2)n1 | -0.0966% (inactive) | –
90 | COc1cc(OC)cc(C(=O)N[C@H](C(=O)Nc2nc3ccccc3[nH]2)C(C)C)c1 | – | 1.64 µM (active)
91 | Cc1cccc(CN2Cc3cccc4c3[C@H](C=CC4)CC2=S)c1 | -2.25% (inactive) | –
92 | O=[N+]([O-])c1cc(Br)c(O)c(/C=N/Nc2nc3ccccc3s2)c1 | – | 23.1 µM (active)
93 | O=S(=O)(Nc1ccc2nc(-c3cccc(Cl)c3)oc2c1)c1ccccc1 | 0.847% (inactive) | –
94 | CC1(C)CC(N2CCN(C(c3ccccc3)c3ccccc3)CC2)=CC(=[N+]2CCCCC2)C1 | – | 0.517 µM (active)
95 | O=C(C[n+]1ccncc1)c1ccc2c(c1)CCCC2 | 7.96% (inactive) | –
96 | COc1ccccc1CN1CCN(Cc2cc(OC)c(OC)cc2OC)CC1 | -27.7% (inactive) | –
97 | COc1ccc2sc(-c3ccc(N(C)C)cc3)c(C#CCO)c2c1 | – | 16.4 µM (active)
98 | O=C(Cn1cnc2c(cnn2-c2ccccc2)c1=O)NCc1ccccc1 | – | 8.2 µM (active)
99 | COc1cc(NC(=O)CN2CCN(S(=O)(=O)c3ccc(Br)cc3)CC2)cc(OC)c1 | 12.6% (inactive) | –
